From PubChem
CRE-bla Fsk: Cell signaling CRE-BLA (Fsk stim); 71,000 tested, 2.5% active; CHO CRE-bla reporter (cAMP response element driving beta-lactamase), forskolin EC10, beta-lactamase ratio; AID 662, 2007; Potency, µM (series often up to 38.2 µM), actives largely listed as activators; active = well fitted activation curve with a large enough effect in the signal ratio, with a control signal flat, not every such curve was filed as active; inconclusive = small, poorly fitted or top-dose-only effect, or effect the other way, or a change in a side signal; the % refers to the signal ratio
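Forskolin analogue NKH 477 at EC10 stimulated CRE-driven beta-lactamase in CHO cells alongside compound dilution series. Beta-lactamase was measured with CCF4, excitation 405 nm, emission ratio 460/530 nm.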
HEK293 cAMP cs: qHTS Assay for Agonists of the Thyroid Stimulating Hormone Receptor: Activators of Intracellular cAMP Concentrations in Parental HEK 293; parental HEK293 CNG cAMP sensor, membrane potential fluorescence; Potency, µM (titrated, usually from 57.1 µM), actives largely listed as activators; 73,000 tested, 2.5% active; active = well fitted activation curve with a large enough effect; inconclusive = small, poorly fitted or top-dose-only effect; inactive = no such curve, though single readings can be large or run the other way; note: nearly all actives have a fitted effect of over 55% in size
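Counterscreen for endogenous-receptor signalling: CNG-channel HEK 293 cells report cAMP rise by membrane depolarization. After 60 min dye equilibration with 100 uM RO 20-1724, compounds incubated 30 min before bottom-read fluorescence at 590 nm.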
IkB sig inh: IkB Signaling; ABC-DLBCL IkBa-CBG/CBR dual luciferase ratio, 4 h; response scale: scaled: untreated 0%, proteasome inhibitor 100%; Potency, µM (highest dose often 57.1 µM); 110,000 tested, 0.04% active; active = well fitted curve in the direction sought with a large enough effect in the signal ratio, not every such curve was filed as active; inconclusive = small, poorly fitted or top-dose-only effect, or a change in a side signal; the % refers to the signal ratio;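 note: the direction sought is a rising ratio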
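In this assay, an IκBα–CBG68 fusion accumulates when IKK-driven degradation is blocked; native CBR normalizes for cell number. OCI-Ly3 cells were treated 4 h with compound and doxycycline, then green and red light read after Chroma-Glo addition.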
Hsp90 Hop PPI: qHTS Assay for Disrupters of an Hsp90 Co-Chaperone Interaction. Hsp90 C-terminal peptide / TPR2A (Hop) interaction, human. AlphaScreen TPR2A-His6 binding biotin-Hsp90 C-terminal peptide. Potency, µM (top dose mostly 57 µM). 71,000 tested, 0.44% active; active = well fitted curve in either direction with a large enough effect; inconclusive = small, poorly fitted or top-dose-only effect, or another doubt
TSHR agonist: qHTS Assay for Agonists of the Thyroid Stimulating Hormone Receptor | 73,000 tested, 0.48% active | AID 926, 2007 | Potency, µM (titrated, usually from 57.1 µM), hits mostly activators | HEK293-CNG-TSHR cells (CNG channel as cAMP sensor), membrane potential dye, cAMP; active = well fitted activation curve with a large enough effect in the main read-out, with a control signal flat, not every such curve was filed as active; inconclusive = small, poorly fitted or top-dose-only effect, or a change in a side signal; inactive = no such curve, though single readings can be large or run the other way; reference of the percent scale not stated here;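 note: the control signal comes from parental cells without the receptor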
Target sequence (P16473 whole entry, looked up): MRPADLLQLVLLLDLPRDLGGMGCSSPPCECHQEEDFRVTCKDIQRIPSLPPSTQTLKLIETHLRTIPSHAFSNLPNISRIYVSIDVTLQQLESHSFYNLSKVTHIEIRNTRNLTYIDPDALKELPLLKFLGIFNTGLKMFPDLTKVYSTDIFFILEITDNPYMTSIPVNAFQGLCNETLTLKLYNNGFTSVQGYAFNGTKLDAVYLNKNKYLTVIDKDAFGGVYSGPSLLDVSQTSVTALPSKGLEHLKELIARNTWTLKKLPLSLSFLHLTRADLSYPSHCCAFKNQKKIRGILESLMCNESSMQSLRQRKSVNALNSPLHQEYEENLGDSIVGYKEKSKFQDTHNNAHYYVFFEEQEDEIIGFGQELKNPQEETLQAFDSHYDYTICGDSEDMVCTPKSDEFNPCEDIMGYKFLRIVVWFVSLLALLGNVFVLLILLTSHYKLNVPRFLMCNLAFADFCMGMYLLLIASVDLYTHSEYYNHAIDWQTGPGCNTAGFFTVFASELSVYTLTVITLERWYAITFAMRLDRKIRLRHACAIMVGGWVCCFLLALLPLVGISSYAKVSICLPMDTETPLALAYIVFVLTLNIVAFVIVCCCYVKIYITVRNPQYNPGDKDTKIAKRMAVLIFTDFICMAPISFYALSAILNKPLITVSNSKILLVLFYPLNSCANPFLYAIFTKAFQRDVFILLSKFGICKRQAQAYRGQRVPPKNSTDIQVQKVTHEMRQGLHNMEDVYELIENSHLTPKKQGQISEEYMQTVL
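HEK 293 cells stably expressing TSHR and a modified CNG channel, with CNG-only parental cells as counterscreen, were preloaded 60 min at room temperature with membrane potential dye containing 100 uM RO 20-1724. Compound exposure was 30 min, and depolarization was read as fluorescence at 590 nm.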
Large screens that a line does not name were inactive. Sampled rows, rich in hits. Any-hit rate of the full collection: about 3.5%.

COc1cc(C(=O)OCC(=O)c2cc(C)n(C)c2C)cc(OC)c1OC	CRE-bla Fsk 2.51µM
Nc1nc(Cl)nc2c1ncn2[C@@H]1O[C@@H](COP(=O)(O)OP(=O)(O)OP(=O)(O)O)[C@@H](O)[C@H]1O	IkB sig inh inconclusive (no result: TSHR agonist)
COc1ccc(Cc2nnc(SCC(=O)Nc3ncc(C)s3)o2)cc1	HEK293 cAMP cs inconclusive, TSHR agonist inconclusive
O=S(=O)(NCC(c1cccs1)S(=O)(=O)c1ccccc1)c1ccc(F)cc1 (stereo not drawn)	none (no result: CRE-bla Fsk, HEK293 cAMP cs, Hsp90 Hop PPI, TSHR agonist)
COc1ccc(-c2cc(C(F)(F)F)nc(N3CCCCC3)n2)cc1OC	CRE-bla Fsk inconclusive, Hsp90 Hop PPI 25.1µM
Cc1cc(C(=O)CSc2nc3ccccc3o2)c(C)n1C1CC1	HEK293 cAMP cs 15.8µM, Hsp90 Hop PPI inconclusive, TSHR agonist inconclusive
COc1ccc(-c2cc(C(F)(F)F)nc(N3CCN(C)CC3)n2)cc1	CRE-bla Fsk inconclusive
COc1ccc(-n2nc(C(=O)NCCc3ccc(OC)c(OC)c3)c3c4ccccc4n(C)c3c2=O)cc1Cl	none (no result: CRE-bla Fsk, HEK293 cAMP cs, Hsp90 Hop PPI, TSHR agonist)
O=C(Nc1ccc2oc(-c3ccccc3Cl)nc2c1)c1cncc(Br)c1	CRE-bla Fsk 0.501µM
COc1cccc2c1Oc1ncccc1N(C(=O)Nc1ccc(F)c(Cl)c1)C2	none (no result: CRE-bla Fsk, HEK293 cAMP cs, Hsp90 Hop PPI, TSHR agonist)
COc1ncc2nc(-c3ccccc3)c(=O)n(C[C@H]3CCCO3)c2n1	CRE-bla Fsk inconclusive
COc1ccc(-c2cc(C(F)(F)F)nc(N3CCCCCC3)n2)cc1	Hsp90 Hop PPI 25.1µM
C=CCn1c(C)cc(C(=O)CSc2nc3ccccc3c(=O)[nH]2)c1C	CRE-bla Fsk inconclusive, HEK293 cAMP cs 25.1µM, IkB sig inh inconclusive, TSHR agonist inconclusive
CCn1c2ccccc2c2nnc(SCC(=O)N3CC(C)OC(C)C3)nc21 (stereo not drawn)	CRE-bla Fsk 10µM
COc1cccc(CN2c3ccccc3-c3nc(SCC(=O)Nc4ccccc4Cl)ncc3S2(=O)=O)c1	none (no result: CRE-bla Fsk, HEK293 cAMP cs, Hsp90 Hop PPI, TSHR agonist)
CN1CCc2cc3c(cc2C(=O)Cc2ccc4c(c2C1)OCO4)OCO3	HEK293 cAMP cs inconclusive, TSHR agonist inconclusive
COc1ncc2nc(-c3ccc(F)cc3)c(=O)n(-c3ccccc3)c2n1	CRE-bla Fsk inconclusive
CCOC(=O)c1sc2nc(CC(=O)OC)nc(NCc3ccco3)c2c1C	CRE-bla Fsk 10µM, HEK293 cAMP cs inconclusive, TSHR agonist inconclusive
CCOC(=O)c1oc2ccccc2c1CSc1nnnn1-c1ccc(C)cc1	HEK293 cAMP cs 7.94µM, Hsp90 Hop PPI inconclusive, TSHR agonist inconclusive
COc1ccc(OC)c(C(=O)COC(=O)c2c(OC)cccc2OC)c1	none
O=c1c(-c2ccccc2)nc2cnc(Nc3ccccc3)nc2n1C[C@H]1CCCO1	CRE-bla Fsk 1.26µM
CCOC(=O)c1sc2ncn(CC(=O)Nc3ccc(C)cc3Br)c(=O)c2c1C	none (no result: CRE-bla Fsk, HEK293 cAMP cs, Hsp90 Hop PPI, TSHR agonist)
O=C(c1ccco1)N1CCC2(CCCN(C(c3ccccc3)c3ccccc3)C2)CC1	none
COc1cc(-c2nc3nc(C)cc(C)n3c2Nc2ccc(Cl)cc2)ccc1O	none (no result: CRE-bla Fsk, HEK293 cAMP cs, Hsp90 Hop PPI, TSHR agonist)
CC(C)=C1C(=O)C(c2ccccc2)=C2CN3C(=O)N(CCc4ccccc4)C(=O)[C@]3(Cc3ccccc3)[C@H]21	none (no result: IkB sig inh)
COc1ccc2[nH]cc(CCNc3ncncc3-c3ccccc3C)c2c1	CRE-bla Fsk inconclusive, HEK293 cAMP cs inconclusive, TSHR agonist inconclusive
COC(=O)C1=CN(CC2CCCO2)C=C(C(=O)OC)C1c1cc(OC)c(OC)c(OC)c1 (stereo not drawn)	CRE-bla Fsk 10µM
CC1(C)CC(=O)C2=C(C1)NC(SCC(=O)Nc1ccccc1)=C(C#N)C2c1ccco1 (stereo not drawn)	CRE-bla Fsk 12.6µM, HEK293 cAMP cs 15.8µM, TSHR agonist inconclusive
CCCCn1c(SCC(=O)c2cc(OC)ccc2OC)nc2cc(S(N)(=O)=O)ccc21	CRE-bla Fsk inconclusive, HEK293 cAMP cs 25.1µM, TSHR agonist inconclusive
CCOC(=O)CSC(CC)C(=O)Nc1nnc(C(C)C)s1 (stereo not drawn)	CRE-bla Fsk 10µM, HEK293 cAMP cs inconclusive, TSHR agonist inconclusive
Cc1ccc(/C=C/c2onc(C)c2S(=O)(=O)N2CCC(C(=O)Nc3ccc(OC(F)(F)F)cc3)CC2)cc1	none (no result: CRE-bla Fsk, HEK293 cAMP cs, Hsp90 Hop PPI, TSHR agonist)
O=C(Nc1sc2c(c1C(=O)NC1CCCCC1)CCC2)c1ccco1	CRE-bla Fsk inconclusive, TSHR agonist 15.8µM
O=C1C2C3C=CC(C2C(=O)N1CN1CCOCC1)C1C2C(=O)N(CN4CCOCC4)C(=O)C2C31 (stereo not drawn)	Hsp90 Hop PPI inconclusive
COc1ccc(CCNc2nc(C)nc3c2oc2ccccc23)cc1OC	CRE-bla Fsk inconclusive, HEK293 cAMP cs inconclusive, IkB sig inh inconclusive, TSHR agonist inconclusive
O=C(Oc1cccc2cccnc12)c1ccc(Br)o1	Hsp90 Hop PPI 25.1µM
CCC(SCC(=O)OC)C(=O)Nc1nnc(C(C)C)s1 (stereo not drawn)	none
Cc1cc(-c2ccc(N=Nc3ccc4c(S(=O)(=O)O)cc(S(=O)(=O)O)c(N)c4c3O)c(C)c2)ccc1N=Nc1ccc2c(S(=O)(=O)O)cc(S(=O)(=O)O)c(N)c2c1O	CRE-bla Fsk inconclusive, IkB sig inh inconclusive, Hsp90 Hop PPI 3.98µM
C[C@H]1C[C@@H]2[C@H]3CCC4=CC(=O)C=C[C@@]4(C)[C@]3(Cl)[C@@H](Cl)C[C@]2(C)[C@]1(O)C(=O)COP(=O)(O)O	none
CCOC(=O)c1cc(-c2ccc3c(c2)OCCO3)nc2c1c(C)nn2CCC#N	CRE-bla Fsk 10µM, HEK293 cAMP cs 20µM, Hsp90 Hop PPI inconclusive, TSHR agonist inconclusive
O=C(c1csnn1)N1CCC2(CC1)CN(c1cccc(-c3ccccc3)c1)C2	HEK293 cAMP cs inconclusive, Hsp90 Hop PPI inconclusive, TSHR agonist inconclusive
CO[C@@H]1COC(=O)C/C=C\[C@@H](C)[C@H](OC)COC(=O)[C@@H](C)COC(=O)C/C=C\[C@H]1C	none (no result: CRE-bla Fsk, IkB sig inh, Hsp90 Hop PPI)
CN(Cc1ccccc1)Cc1nc2c(c(=O)n(C)c(=O)n2C)n1CCc1ccccc1	CRE-bla Fsk inconclusive, HEK293 cAMP cs 12.6µM, TSHR agonist inconclusive
CCn1c(=O)cc(SCC(=O)N2CCC(C)CC2)c2ccccc21	HEK293 cAMP cs inconclusive, TSHR agonist inconclusive
Cn1c(C(=O)N(Cc2ccccc2)Cc2cccs2)cc2sccc21	HEK293 cAMP cs 15.8µM, Hsp90 Hop PPI inconclusive, TSHR agonist inconclusive
COc1ccc(-c2nc3cnc(OC)nc3n(C[C@H]3CCCO3)c2=O)cc1	CRE-bla Fsk 10µM, HEK293 cAMP cs 20µM, TSHR agonist inconclusive
COc1ncc2nc(-c3cn(C)c4ccccc34)c(=O)n(C[C@H]3CCCO3)c2n1	CRE-bla Fsk 1.58µM
CO[C@@H]1/C=C\CC(=O)N2CCC[C@@H]2C(=O)OC[C@@H](C)C(=O)OC[C@H]1C	none (no result: CRE-bla Fsk, IkB sig inh, Hsp90 Hop PPI)
CCCCOn1c(C)c(C(=O)OCC)c2c3nonc3ccc21	CRE-bla Fsk 10µM, HEK293 cAMP cs 12.6µM, Hsp90 Hop PPI 31.6µM, TSHR agonist inconclusive
c1ccc2nc(CC[C@@H]3CCCCN3)ccc2c1	none
CCc1ccc(NC(=O)CSC2=Nc3ccccc3C3=NC(CC(=O)NCc4ccccc4)C(=O)N23)cc1 (stereo not drawn)	none (no result: CRE-bla Fsk, HEK293 cAMP cs, Hsp90 Hop PPI, TSHR agonist)
